Compounds with a hit are over-represented: about 4.7% of the library has one in this group of screens.
TRHR enhancer – qHTS for Small Molecule Agonists and Allosteric Enhancers of Human TRH Receptor: Primary Screen for Enhancers; Thyrotropin-releasing hormone receptor (Homo sapiens), P34981; TRHR cells, fluo-8 calcium fluorescence, EC20 TRH enhancement; enhancement, % at 2 µM; 360,000 compounds, 0.66% hits; AID 493056, 2011; in the data active = enhancement above about 30%
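TRHR-expressing cells loaded with fluo-8 calcium dye were read kinetically (ex 480/em 530) during compound addition, then stimulated with an EC20 of TRH (10 nM final). Enhancement of the Gq-mediated intracellular calcium response was scored.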
D1 potentiator – Potentiators of Human D1 Dopamine Receptor: qHTS | AID 504651, 2011 | 360,000 compounds, 0.036% hits | HEK293 TREx D1 cells, calcium flux, dopamine EC20 potentiation | D(1A) dopamine receptor (Homo sapiens), P21728 | potentiation, % at 10 µM; in the data active = potentiation above about 30%
Target sequence (P21728 whole entry, looked up): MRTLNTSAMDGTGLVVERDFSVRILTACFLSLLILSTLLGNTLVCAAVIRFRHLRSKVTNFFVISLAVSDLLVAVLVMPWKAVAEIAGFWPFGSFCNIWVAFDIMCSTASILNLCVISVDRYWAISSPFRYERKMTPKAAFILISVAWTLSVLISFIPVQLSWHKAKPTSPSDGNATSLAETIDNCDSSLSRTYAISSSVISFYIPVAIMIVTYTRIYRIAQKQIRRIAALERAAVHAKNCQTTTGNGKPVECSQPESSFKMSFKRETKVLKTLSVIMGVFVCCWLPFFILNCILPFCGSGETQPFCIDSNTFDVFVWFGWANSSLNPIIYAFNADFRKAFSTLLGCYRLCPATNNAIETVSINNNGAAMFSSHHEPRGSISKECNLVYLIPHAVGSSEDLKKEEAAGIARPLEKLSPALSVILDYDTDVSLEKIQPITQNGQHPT
D1 agonist – Allosteric Agonists of the Human D1 Dopamine Receptor: qHTS. AID 504660, 2011. 360,000 compounds, 1% hits. D(1A) dopamine receptor (Homo sapiens), P21728. activation, % at 2 µM. HEK293 T-REx D1 cells, calcium flux, agonist mode
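Agonism was scored from calcium flux recorded over 180 s (1 read/s) after pintool compound addition, following a 10-cycle baseline. Cells were inducible force-coupled HEK293 TREx D1, plated overnight at 30 C and loaded with no-wash calcium dye.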
D1 antagonist – Antagonist of Human D 1 Dopamine Receptor: qHTS | 360,000 compounds, 3.2% hits | AID 504652, 2011 | activity change, negative = inhibition, % at 10 µM | D(1A) dopamine receptor (Homo sapiens), P21728 | HEK293 TREx D1 cells, calcium flux, dopamine EC80; stronger effect = lower value; in the data active = activity change below about -30%
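After overnight tetracycline induction at 30 C, force-coupled D1 HEK293 cells took up a no-wash calcium dye at room temperature. Compounds were added and monitored 180 s, and the response to EC80 dopamine was then recorded.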
TRHR agonist – qHTS for Small Molecule Agonists and Allosteric Enhancers of Human TRH Receptor: Primary Screen for Agonists; TRHR cells, calcium flux fluo-8, FDSS agonist mode; Thyrotropin-releasing hormone receptor (Homo sapiens), P34981; activation, % at 2 µM; AID 493084, 2011; 360,000 compounds, 0.18% hits
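Steps: seed TRHR cells overnight; add fluo-8 no-wash Ca dye, RT 30 min–1.5 h; record 10 s baseline; pin-transfer compounds; monitor fluorescence 1 cycle/s for the agonist window. Calcium increases flag candidate agonists.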
Numbers stand for hits; – = inactive; · = not tested or not shown; ! = a repeat was not active. Rule as the data show it, unless noted: active = activation above about 30%; inactive = the rest.

SMILES | TRHR enhancer | D1 potentiator | D1 agonist | D1 antagonist | TRHR agonist
O=C(CCn1cccn1)N1CCCC(N2CCN(c3cccc(C(F)(F)F)c3)CC2)C1 (stereo unspecified) | 34 | – | – | – | –
CCOC(=O)Cn1cc(/C=C(/C#N)C(=O)NC(C)C)c2ccccc21 | – | – | – | -33 | –
O=C(Nc1ccc(F)c(F)c1)NC1CCCCC1 | – | – | – | -31.6 | –
COC(=O)c1ccccc1NC1CC(=O)N(c2c(C)cccc2C)C1=O (stereo unspecified) | 32.9 | – | – | – | –
O=C(O)CC1S/C(=N/N=C/C2CC=CCC2)NC1=O (stereo unspecified) | – | – | – | -34.5 | –
O=C(Nc1ccncc1)C1CCN(S(=O)(=O)c2cccs2)CC1 | – | – | – | – | –
CCOC(=O)C1=C(O)/C(=C\c2cc(C)n(-c3ccccc3F)c2C)N=C1C | – | – | – | – | –
Cc1ccc(Cl)cc1NC(=O)CCS(=O)(=O)c1ccc2c(c1)n(C)c(=O)c(=O)n2C | – | – | – | -35 | –
CCc1ccccc1NC(=O)Cn1c(=O)n(CCc2ccccc2)c(=O)c2sc3ccccc3c21 | – | – | – | – | –
COc1ccccc1OCCC(=O)OCC(=O)NCc1ccc(Cl)cc1 | – | – | – | – | –
CS(=O)(=O)N(Cc1ccc(Cl)cc1)c1ccc(C(=O)Nc2cccnc2)cc1 | – | – | – | -38 | –
CCSc1ccccc1C(=O)Nc1ccc(-c2nc3ccccc3s2)c(O)c1 | – | – | – | – | –
CCCOc1ccc(/C=C/C(=O)Nc2ccc([N+](=O)[O-])cc2)cc1 | – | – | – | -43 | –
CC1CCCCN1S(=O)(=O)c1ccc(C(=O)N2CCOCC2)cc1 (stereo unspecified) | 33 | – | – | – | –
CCc1nn(CC(=O)NCc2ccc(OC)cc2OC)c(=O)c2cc3c(OC)cccc3n12 | – | – | – | – | –
CCc1ccc(NC(=O)Cn2nnc(C(=O)Nc3cc(C)ccc3OC)c2N)cc1 | – | – | – | – | –
Cc1cc(Nc2ccccc2)c2c([N+](=O)[O-])cc(C)c(C)c2n1 | 39 | – | – | – | –
Cc1ccccc1NC(=O)c1ccc2nc(Cc3ccccc3)oc2c1 | – | – | – | – | –
CCC1CN(C(=O)NCc2ccc(F)cc2)c2cc(Cl)ccc2O1 (stereo unspecified) | – | – | – | – | –
CCN(Cc1ccccc1)C(=O)COC(=O)c1cc(S(=O)(=O)Nc2c(C)n(C)n(-c3ccccc3)c2=O)ccc1C | – | – | – | – | –
Cc1ccccc1CNC(=O)C(=O)NCC(c1ccco1)S(=O)(=O)c1ccc(F)cc1 (stereo unspecified) | – | – | – | · | –
CCC(C)c1ccc(NC(=O)Nc2cccnc2)cc1 (stereo unspecified) | – | – | – | -30 | –
CCOc1cc(/C=N/NC(=O)c2nn(C)cc2Br)ccc1OCc1ccccc1Cl | – | – | – | – | –
N=C1SC(c2ccccc2)C(=O)N1c1ncc(Cc2ccccc2Cl)s1 (stereo unspecified) | – | – | – | -43 | –
O=C(NC1CCCC1)c1ccc(CS(=O)(=O)Cc2ccccc2F)o1 | – | – | – | -42 | –
SMILES | TRHR enhancer | D1 potentiator | D1 agonist | D1 antagonist | TRHR agonist
CCc1ccccc1NC(=O)c1ccc(Cn2cc([N+](=O)[O-])cn2)cc1 | – | – | 38 | – | –
Cc1nc(CSc2nnc(C)s2)cs1 | – | – | – | -42 | –
CS(=O)(=O)N1CCC(Oc2ccccc2C(=O)N2CCCCC2CO)CC1 (stereo unspecified) | – | – | – | – | –
CCc1ccc(-n2c(=O)c3c4c(sc3n(Cc3ccccc3C#N)c2=O)CCC4)cc1 | – | – | – | – | –
O=C(c1cccn1-c1nnc(N2CCCCC2)s1)N1CCN(c2ccccc2)CC1 | – | – | – | – | –
CCn1c(SCC(=O)Nc2nc3ccccc3s2)nnc1-c1ccc(Br)cc1 | – | – | – | – | –
c1cncc(-c2nn[nH]n2)c1 | 40 | – | – | – | –
Cc1cc2c(s1)c1cnn(Cc3c(Cl)cccc3Br)c(=O)c1n2C | – | – | – | – | –
O=C(CN1C(=O)c2cccnc2Oc2ccc(Cl)cc21)NCCCN1CCCCC1 | – | – | – | -38 | –
N#Cc1sc2nc(-c3cccs3)cc(-c3ccccc3)c2c1N | – | – | – | – | –
COc1cccc(NC(=O)CSc2nc3c(oc4ccccc43)c(=O)n2Cc2ccco2)c1 | – | – | – | – | –
Cc1cc2ccccc2c(=O)n1CC(=O)Nc1ccc2c(c1)OCCO2 | 31 | – | – | – | –
COC(=O)c1ccccc1NS(=O)(=O)c1ccc(F)cc1 | – | – | – | -36 | –
O=C(/C=C/c1ccccc1Cl)N1CCN(c2ncccn2)CC1 | – | – | – | -31.0 | –
Nc1cccnc1Oc1ccc(F)cc1 | – | – | – | – | –
CC(C)OC(=O)/C(C#N)=C/c1cn(C)c2ccccc12 | – | – | – | -39 | –
O=[N+]([O-])c1cc(-c2nc(-c3ccncc3)no2)ccc1NCc1ccccc1 | – | – | – | – | –
Cc1ccc(-n2ncc(C(=O)NCCCN3CCN(C)CC3)c2C2CCN(C(=O)OC(C)(C)C)CC2)cc1 | – | – | – | – | –
NCCSc1c(-c2ccccc2)[nH]c2ccccc12 | – | – | – | -37 | –
Cc1cc(NC(=O)c2cccn2-c2nnc(N3CCCCC3)s2)ccc1Br | – | – | – | – | –
COc1ccc(C2=C(Nc3ccccc3)c3ccccc3C2=O)cc1 | – | – | – | -35 | –
O=C(COc1ccccc1)NCC(c1ccco1)N1CCN(c2ccc(F)cc2)CC1 (stereo unspecified) | – | – | – | -64.2 | –
CCC1(C)N([O-])C(C)=C(c2ccccc2)[N+]1=O (stereo unspecified) | – | – | – | – | –
CCCc1nc2ccccc2n1CCOC | – | – | – | – | –
Cc1ccc(-c2c(C)n3c4c(=O)n(C)c(=O)n(C)c4nc3n2CCO)cc1 | – | – | – | – | –
CCN(CC)C(=O)c1sc(NC(=O)C(C)Sc2nc(-c3ccccc3)cc(C(F)(F)F)n2)c(C(=O)OC)c1C (stereo unspecified) | – | – | – | – | –
Cc1ccc(CNC(=O)C2CCN(c3ncnc4c3nc3n4CCCCC3)CC2)cc1 | – | – | – | – | –

Assay outcomes from PubChem BioAssay.
